Measured values published in PubChem BioAssay AID743365 (National Center for Advancing Translational Sciences (NCATS), 2014).

Experiment: qHTS profiling of inhibitors of Plasmodium falciparum (DD2) proliferation (acoustic dispense)
Conditions: P. falciparum Dd2 in erythrocytes, SYBR Green DNA, 72 h; at 49.8 µM (top of the series) unless noted
Source text: Plasmodium falciparum is a virulent malarial parasite that kills 1-2 million people worldwide each year. Transmitted by mosquitoes, the sporozoite form of the parasite enters the blood stream to infect hepatocytes, where they become merozoites that infect red blood cells (erythrocytes). Within erythrocytes, merozoites begin a […] cycle of growth and division, after which the parasite is released to infect new red blood cells. Gametocytes, which form within erythrocytes as well, circulate in the bloodstream and are ingested by the mosquito, thereby completing the life cycle. To profile malarial isolates for differential chemical responses and to identify inhibitors of malarial growth, an assay that measures P. falciparum growth and replication within erythrocytes was employed. This assay uses a DNA binding fluorescent dye (SYBR Green) to detect parasite DNA following cell lysis. Because mature erythrocytes lack DNA, only Plasmodium-derived DNA is detected.
The SYBR Green viability assay was adapted from a method described previously (Plouffe et al., 2008). For screening 3 ul culture medium was dispensed into 1536 well black clear bottom plates (Aurora Biotechnologies) using a Multidrop Combi (Thermo Fisher Scientific Inc.), 23 nL of compounds in DMSO were added by an acoustic dispenser (EDC Biosystems), and 5 ul of erythrocytes infected with P. falciparum (0.3% parasitemia, 2.5% hematocrit final concentration) were added. The plates were incubated at 37 C in a humidified incubator in 5% CO2 for 72 h, and 2 ul lysis buffer (20 mM Tris HCl, 10 mM EDTA, 0.16% saponin, 1.6% triton X, 10X SYBR Green I supplied as 10,000X […] by Invitrogen) was added to each well. The plates were mixed for 25 sec with gentle shaking and incubated overnight at room temperature in the dark. The following morning, fluorescence intensity at 485(14) nm excitation and 535(25) nm emission wavelengths was measured on an EnVision (Perkin Elmer) plate reader. Plate reads were normalized relative to the control inhibitor (0.29 uM artemisinin) and vehicle (DMSO) wells present on each plate and then corrected by an algorithm using vehicle-only control plates at the beginning and end of the compound plate stack.

Row | SMILES | parasite growth, lower = inhibition
1 | CC=C1C2C=C(C)CC1(N)c1ccc(=O)[nH]c1C2 (configuration not stated) | 97.1%
2 | O=c1[nH]c2ccc(Cl)cc2c(N[C@@H]2CN3CCC2CC3)c1-c1nc2ccccc2[nH]1 | 0.0567%
3 | COC(=O)[C@@]1(OC)C[C@@H]2O[C@@]1(C)n1c3ccccc3c3c4c(c5c6ccccc6n2c5c31)C(=O)N(C)C4 | 13.1% [at 16.5 µM]
4 | CC(=Cc1csc(C)n1)[C@@H]1C[C@H]2O[C@@H]2CCC[C@H](C)[C@@H](O)[C@@H](C)C(=O)C(C)(C)[C@@H](O)CC(=O)O1 | 3%
5 | O=C(C[C@@H]1NCCC[C@@H]1O)Cn1cnc2ccccc2c1=O | -0.505%
6 | C[C@H]1CCCC=CC2C[C@H](O)C[C@@H]2[C@H](O)C=CC(=O)O1 (some centres not stated) | -0.172%
7 | CC=C(C)C(=O)N[C@@H](c1ccccc1)[C@@H](O)C(=O)O[C@H]1C[C@@]2(O)[C@@H](OC(=O)c3ccccc3)[C@@H]3[C@]4(OC(C)=O)CO[C@@H]4C[C@H](O)[C@@]3(C)C(=O)[C@H](OC(C)=O)C(=C1C)C2(C)C | 4.37%
8 | CC(C)(N)CNC(=O)CC1CCC2(CC1)OOC1(O2)C2CC3CC(C2)CC1C3 (configuration not stated) | -0.141%
9 | CC1=C(O)C(=O)C=C2C1=CC=C1[C@@]2(C)CC[C@@]2(C)[C@@H]3C[C@](C)(C(=O)O)CC[C@]3(C)CC[C@]12C | 3.33%
10 | C[C@@H]1C[C@@H]([C@H](O)CC2CC(=O)NC(=O)C2)C(=O)[C@@H](C)C1 | 0.0707%
11 | CC(=O)Nc1nnc(S(N)(=O)=O)s1 | 91%
12 | CC(=O)N(O)CCCP(=O)(O)O | 4.17%
13 | C[C@]12O[C@H](C[C@@]1(O)C(=O)O)n1c3ccccc3c3c4c(c5c6ccccc6n2c5c31)CNC4=O | 5.95% [at 4.15 µM]
14 | OB1OCc2cc(F)ccc21 | 88.5%
15 | CO[C@H]1CCC(O[C@H]2C[C@H]([C@]3(C)CC[C@]4(C[C@H](O)[C@@H](C)[C@@H]([C@@H](C)C=C(C)C(=O)[C@H](C)C[C@H](C)C(=O)O)O4)O3)O[C@]3(O[C@@H]([C@H]4O[C@@](O)(CO)[C@H](C)C[C@H]4C)C[C@H]3C)[C@H]2C)O[C@H]1C (some centres not stated) | 104%
16 | CN1C(=O)C[C@H](C(=O)N[C@@H](Cc2cnc[nH]2)C(=O)N2CCC[C@@H]2C(N)=O)NC1=O | 82%
17 | COC1=CC(C)=C[C@@H](C)[C@@H](O)[C@@H](C)CC(C)=CC=C[C@H](OC)[C@H]([C@@H](C)[C@@H](O)[C@H](C)[C@@]2(O)C[C@@H](O)[C@H](C)[C@@H](C(C)C)O2)OC1=O | 0.538%
